# High-throughput results from PubChem BioAssay.
# Bst PK mod: pyruvate kinase (B. stearothermophilus) modulation. Potency, µM. purified pyruvate kinase, luminescence ATP production; ribose 5-phosphate activator present at AC10. 1.2% of 51,000 active; in the data active means potency below about 11 µM; inconclusive means mostly about 12 µM to 25 µM;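 the screen sought inhibitors and activators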;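 further: scaled between full activation by ribose 5 phosphate and full inhibition by luteolin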
# GBA activity: human lysosomal glucosylceramidase modulation | AID 360 | Potency, µM | 1.1% of 48,000 active | purified enzyme, resorufin glucoside fluorescence (screen aimed at inhibitors), 20 min; in the data active means potency below about 15 µM; inconclusive means mostly about 16 µM to 33 µM;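 further: the screen sought inhibitors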
#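 Normal human glucocerebrosidase (0.2 nM final) was assayed with resorufin β-D-glucopyranoside (30 uM final) in 50mM citric acid/KH2PO4, 10mM sodium taurocholate, 0.01% tween-20, pH 5.9. Compounds were titrated; fluorescence (Ex 548, Em 600) read after 20 min at RT.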
# FLuc inh: firefly luciferase inhibition; AID 411; 2.2% of 72,000 active; Potency, µM (series often up to 57.1 µM), for the others: top-dose activity change, negative = inhibition, usual class: inhibitors; purified firefly luciferase, luminescence, 8 min; active means well fitted inhibition curve with a large enough effect; inconclusive means small, poorly fitted or top-dose-only effect; further: on the % scale 0 is the no-effect control and ±100 the full control effect; nearly all actives have a fitted effect of over 40% in size
# Target sequence (P08659 whole entry, looked up): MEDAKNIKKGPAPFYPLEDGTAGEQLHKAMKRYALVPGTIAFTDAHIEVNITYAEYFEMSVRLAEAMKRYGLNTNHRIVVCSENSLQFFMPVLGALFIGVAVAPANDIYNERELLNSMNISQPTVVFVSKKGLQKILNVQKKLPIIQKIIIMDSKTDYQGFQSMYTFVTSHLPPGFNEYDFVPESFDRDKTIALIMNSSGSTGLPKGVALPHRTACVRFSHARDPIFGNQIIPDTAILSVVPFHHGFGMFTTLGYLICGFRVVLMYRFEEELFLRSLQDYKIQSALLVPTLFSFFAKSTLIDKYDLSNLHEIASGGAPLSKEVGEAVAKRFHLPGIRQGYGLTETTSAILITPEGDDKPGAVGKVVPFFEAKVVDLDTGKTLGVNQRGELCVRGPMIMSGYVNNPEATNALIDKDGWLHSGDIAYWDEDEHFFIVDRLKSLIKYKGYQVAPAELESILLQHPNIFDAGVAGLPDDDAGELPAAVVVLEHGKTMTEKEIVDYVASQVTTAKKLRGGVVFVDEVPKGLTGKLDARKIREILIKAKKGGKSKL
#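 Compounds were tested as concentration series (qHTS) against purified P. pyralis luciferase with luciferin and 10 uM ATP in 50 mM imidazole pH 7.2, 50 mM KCl, 7 mM MgCl2, 0.01% Tween 20, 0.05% BSA. Luminescence was read after 8 min at ambient temperature.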
# The depositor's hits bear a star; i = inactive; ? = inconclusive; . = not tested or not shown; [ ] = another dose, or the depositor's remark. Most compounds without a hit are left out; they make up all but 3.4% or so of the library. Potency means the concentration at half of the fitted maximal effect.
SMILES,Bst PK mod,GBA activity,FLuc inh
CCO[C@H](c1cc(OC)cc([N+](=O)[O-])c1OC)[C@H](C)/C=C\CC(=O)OC,.,.,3%[11.4 µM]
Cc1ccc(NC(=O)c2ccccc2)s1,8.3*,>77,7.9µM*
COc1ccc(N2CCN(Cc3nc(N)nc(Nc4ccccc4OC)n3)CC2)cc1,>57,3.9*,1%
COc1ccccc1Nc1nc2ccccc2n1C,.,.,16µM*
O=c1c(-c2cc(F)cc(F)c2)nc2cnc(Oc3ccccc3)nc2n1C1CC1,.,.,0%[11.4 µM]
CC1CC=C2C(C#N)=C(N)C(C#N)(C#N)C(c3cccs3)C2C1 (stereo not drawn),>57,11*,-2%
CC(=O)OC[C@@H]1O[C@H](CCO/N=C\[C@@H](C)[C@H](OCc2ccccc2)C(C)C)C=C[C@@H]1OC(C)=O,.,.,-1%[11.4 µM]
CCOC(=O)c1sc(NC(=O)c2ccc(Br)o2)cc1C,6.4*,?,5µM*
Cn1cnc([N+](=O)[O-])c1[Se]c1nc(N)nc2c1ncn2[C@@H]1O[C@@H](CO)[C@H](O)[C@@H]1O,.,.,3%[11.4 µM]
Cc1ccc(-c2nc3c(=O)n(C)c4ccccc4c3o2)cc1,0.17*,>77,-7%
O=C1OC(Nc2nc3ccccc3s2)c2ccccc21 (stereo not drawn),>57,15*,-4%
CC(NC(=O)c1cc(-c2ccc(O)cc2)on1)c1ccccc1 (stereo not drawn),.,.,-1%
c1coc(-c2nnc3sc(Cc4cccs4)nn23)c1,>11,.,1%[25.5 µM]
COCCn1c(=O)c(-c2ccccc2)nc2cnc(OC)nc21,.,.,1%[11.4 µM]
Cc1cnc(CNc2cc(-c3ccccc3Cl)ncn2)cn1,.,.,3%[2.29 µM]
COC(=O)c1ccc(NC(=O)c2ccc(CN3CCOCC3)cc2)cc1,>57,.,-8%
Cc1cnc(NC(=O)c2ccco2)s1,.,>77,-26%
CO[C@@H]1/C=C\CC(=O)N[C@@H](C)C(=O)OC[C@@H](OC)[C@H](C)/C=C\CC(=O)OC[C@H]1C,.,.,1%[11.4 µM]
CCCCN(CC)S(=O)(=O)c1cccc2cccnc12,.,.,-1%
Cc1ccc(N(CC(=O)Nc2ccc3c(c2)OCCO3)S(=O)(=O)c2c(C)noc2C)cc1,>57,?,1%
Cc1ccccc1-c1noc(-c2ccc(O)cc2)n1,.,.,20µM*
COC(=O)c1ccc(Cl)c(NC(=O)CN2CCOCC2)c1,>57,>77,-2%
CSc1ccc2c(c1)N(CCCN(C)C)c1ccccc1S2,.,.,3%[11.4 µM]
COc1ccc2nc(-c3ccccc3)[nH]c2c1,6*,.,6.3µM*
COc1ccc(O[C@H]2C=C[C@@H](c3ccccc3)O[C@H]2COC(=O)CC/C(C)=N/OCC[C@@H]2C=C[C@H](OC(C)=O)[C@H](COC(C)=O)O2)cc1,.,.,1%[11.4 µM]
SMILES,Bst PK mod,GBA activity,FLuc inh
CCOC(=O)Cc1c(C)nc2cc(-c3ccc(Cl)cc3)[nH]n2c1=O,.,>77,-6%
Oc1ccc2ccccc2c1CN(Cc1c(O)ccc2ccccc12)C1CCCCC1,.,.,-3%[11.4 µM]
COc1ccc(NC(=O)c2cc(-c3ccccc3OC)on2)cc1,.,>77,?
C=CC[C@@H](C(=O)O)c1ccccc1,.,.,0%[11.4 µM]
O=C(Nc1ccc(NC(=O)c2ccco2)cc1)c1cnccn1,.,.,-22%
Nc1cccc(-c2nc3ccccc3[nH]2)c1,.,.,13µM*
CCNc1ncc2ncc(=O)n(C3CC3)c2n1,.,.,1%[11.4 µM]
Cc1nonc1NC(=O)CSc1nnc(-c2ccoc2C)n1C,>57,>77,2%
COc1cccc(C2C3=C(CCCC3=O)Nc3nc4ccccc4n32)c1OC (stereo not drawn),>57,>77,1%
Cc1ccc(C(=O)O)c(C(=O)Nc2nc(C)cs2)c1,>57,>77,5%
C[C@@H]1C[C@@]2(C)Oc3ccccc3[C@H]3OC[C@]1(COC(=O)Nc1ccccc1)[C@@H](C)[C@@H]32,.,.,0%[11.4 µM]
O=C(Nc1cccc(-c2nc3ncccc3o2)c1)c1cc2ccccc2o1,.,.,16µM*
NCC[C@H]1CCC[C@H](CCN)N1,.,.,3%
O=C(O)c1c(-c2nccc3ccccc23)[nH]c(-c2ccccc2)c1S(=O)(=O)O,.,.,3%[11.4 µM]
COc1cccc(-c2cc3nc(-c4ccccc4)cc(N4CCC5(CC4)OCCO5)n3n2)c1,.,>77,-3%
O=C(NCC1CCCO1)c1ccc2c(=O)n(CCc3ccccc3)c(=O)[nH]c2c1 (stereo not drawn),>57,>77,0%
COc1ccc(CNc2nc(-c3cccnc3)nn2C(=O)c2ccco2)cc1,>57,11*,1%
Cc1ccccc1CN1C2=NCCN2C(=O)C2=C1CCN(Cc1ccccc1)C2,.,.,1%[11.4 µM]
CCOC(=O)C1[C@H]2C(=O)N(C(C)c3ccc(OC)cc3)C[C@]23C=C[C@H]1O3 (stereo partly drawn),i,>77,2%
O=C(NCc1ccncc1)c1ccc(Br)cc1,.,.,0%
COC(=O)C/C=C\[C@@H](C)[C@@H](/C=N\OC[C@@H](C)[C@H](OCc1ccccc1)C(C)C)OC,.,.,1%[11.4 µM]
COc1ccc(OCCn2c(=N)n(CCO)c3ccccc32)cc1,>57,4.3*,1%
Cc1cccc(OCC(=O)Nc2cccc(O)c2)c1,.,>77,-11%
CCCn1c(C)cc(C(=O)CN2C(=O)c3ccccc3C2=O)c1C,.,>77,16µM*
Cc1cc(C)nc(N2CCC(C(=O)Nc3nnc(C)s3)CC2)n1,>57,3*,-3%
COC(=O)C/C=C1\c2ccccc2[C@H](OC)[C@H]1C,.,.,3%[11.4 µM]
